The list is not random: actives were taken first. Their share in the collection is about 21%.
Pf growth 48h: inhibits P. falciparum growth in the first generation, 48 h; P. falciparum luciferase growth in erythrocytes, 48 h; Potency, µM (series often up to 28.7 µM), most hits filed as inhibitors; actives 5.9% (n = 310,000); AID 504832
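Luminescence readout; reporter = integrated firefly luciferase in P. falciparum. RBC culture at 2% hematocrit, 0.1% parasitemia final, 37 C/5% CO2; decreased signal taken as growth inhibition.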
Pf growth 96h: P. falciparum growth inhibition at 96 hour, primary screen for plastid delayed-death inhibitors; P. falciparum luciferase reporter growth, 96 h; Potency, µM (highest dose often 28.7 µM), most hits filed as inhibitors; actives 6.9% (n = 320,000); AID 504834
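Two-generation exposure (96 h) targets delayed-death phenotype. Reporter parasites carrying integrated firefly luciferase, in red cells at 2% hematocrit and 0.05% parasitemia final, kept at 37 C, 5% CO2; luminescence loss indicates inhibition.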
Shiga toxin inh: blocks Shiga toxin action in Vero cells. Vero cells, Shiga toxin protein synthesis inhibition reporter. inhibition, % at 38.7 µM. actives 9.2% (n = 290,000); in the data active means inhibition mostly above about 28%, no sharp cut-off; inactive means mostly below about 43%
NS1 inh: inhibitors of influenza NS1 protein function; Potency, µM (series often up to 46.1 µM); actives 0.4% (n = 270,000); AID 2326; calls by dose curve; further: actives are rising curves; nearly all actives have a fitted effect of over 50% in size
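OD600 was taken as the measure of yeast growth restored by compound in an NS1-expressing S. cerevisiae strain. Cells had been washed out of glucose medium and diluted 1:100 into galactose -URA medium, pH 6.0.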
SARS PLpro yeast: SARS-CoV PLP inhibition in yeast; S. cerevisiae expressing SARS-CoV PLpro, growth rescue; Potency, µM (top dose mostly 32.9 µM), hits mostly activators; actives 0.19% (n = 330,000); AID 485353; calls by dose curve; further: nearly all actives have a fitted effect of over 55% in size
CHX counter: counter-screen hit for Shiga toxin inhibitors, cycloheximide. max response, %. AID 2314. cell reporter, cycloheximide protein synthesis inhibition counterscreen. actives 12% (n = 300,000); in the data active means max response mostly above about 13%, no sharp cut-off; inactive means mostly below about 14%; further: read at 38.3 µM for the half of the compounds with a filed dose
Large screens that a line does not name were inactive. Unless noted, the call rests on the fitted dose curve; in most records, active means well fitted inhibition curve with a large enough effect; inconclusive means small, poorly fitted or top-dose-only effect, or another doubt; inactive means no such curve, though single readings can be large or run the other way.

O=C(Nc1ccccc1C(=O)O)c1cccc(NC(=O)c2ccc(Br)o2)c1	Pf growth 48h inconclusive (no result: Pf growth 96h)
CCOc1ccc(/C(O)=C2/C(=O)C(=O)N(CC3CCCO3)C2c2ccco2)cc1 (configuration not stated)	Shiga toxin inh 42, CHX counter 15
CCOC(=O)c1cnc(SC)nc1N	CHX counter 17 (no result: Pf growth 48h)
NNC(=O)c1cc(NS(=O)(=O)c2cccs2)cc(NS(=O)(=O)c2cccs2)c1	none (no result: Pf growth 48h, Pf growth 96h, Shiga toxin inh, NS1 inh, CHX counter)
CC(C)CNC(=O)C(=O)NCC1OCCCN1S(=O)(=O)c1cccs1 (configuration not stated)	none
COc1ccc(S(=O)(=O)N2CCN(C(=S)Nc3ccc(S(N)(=O)=O)cc3)CC2)cc1	Pf growth 48h inconclusive, Pf growth 96h inconclusive
CCOC(=O)c1c(C)nc2sc3c(c2c1-c1ccc(OC)cc1)NC(c1ccccc1)NC3=O (configuration not stated)	Pf growth 48h 13µM, Pf growth 96h 4.1µM
COC(=S)Nc1cccc(C(F)(F)F)c1	none
O=C(CSc1ncccn1)NCc1ccc(F)cc1	none
CN1C(=O)c2ccccc2Sc2ccc(NC(=O)NC3CC3)cc21	Pf growth 48h inconclusive, SARS PLpro yeast inconclusive
Cc1nc(Nc2ccc(C(=O)O)cc2)sc1-c1ccccc1	Shiga toxin inh 84, NS1 inh inconclusive, CHX counter 53
COc1cccc(CN2CCN(Cc3ccc(O)c(OC)c3)CC2CCO)c1 (configuration not stated)	none
CC(=O)Nc1ccc(S(=O)(=O)NCC(=O)NCCCc2ccccc2)cc1	Pf growth 48h inconclusive, Pf growth 96h inconclusive
COc1ccc(COc2ccsc2C(=O)Nc2ccc(Cl)c(Cl)c2)cc1	none
Cc1cc(NC(=O)CSc2nc3ccsc3c(=O)n2CCCCC(=O)O)no1	Pf growth 96h 4.7µM
CC(C)CNC(=O)c1cccc(NC(=O)C2CCCO2)c1 (configuration not stated)	none
C/C(=N\Nc1nccnc1Cl)c1c(F)c(F)c(F)c(F)c1F	none
COc1ccc(CNC(=O)c2noc3c2CCCCC3)cc1	Pf growth 96h inconclusive, Shiga toxin inh 85.1, CHX counter 25.3
O=C(CSc1nnc(-c2ccccc2)o1)N1CCCC1	Pf growth 96h inconclusive, CHX counter 15.3
COc1cc(NCCCC(C)N)c2ncccc2c1 (configuration not stated)	Pf growth 48h 0.26µM, Pf growth 96h 0.85µM, NS1 inh inconclusive
COC(=O)CC1C(=O)NCCN1C(=S)Nc1cccc(C)c1 (configuration not stated)	none
O=C(NNC(=O)c1ccc(Br)s1)c1csc(N2CCOCC2)n1	none (no result: Shiga toxin inh, NS1 inh, CHX counter)
C#CCOCCOCCOCCNc1nc(N2CCOCC2)nc(N2CCN(C(=O)CCCCCCCCCCNC(=O)[C@@H](CCC(=O)O)n3cc(CCCCCN)nn3)CC2)n1	Pf growth 48h 15µM, Pf growth 96h inconclusive (no result: Shiga toxin inh, NS1 inh, CHX counter)
CC1CCCN(Cc2c(O)ccc3c(=O)c(-c4nc5ccccc5s4)c(N)oc23)C1 (configuration not stated)	Pf growth 48h 0.074µM, Pf growth 96h 0.066µM
O=C(Nc1c(Cl)cccc1Cl)c1cc(-c2ccco2)on1	none
Cc1ccc(S(=O)(=O)NCC2CCC(C(=O)NC3CCCCC3)CC2)cc1 (configuration not stated)	Pf growth 96h inconclusive
Cc1nc2sc(C(=O)Nc3ccccc3)c(N)c2c(C)c1[N+](=O)[O-]	Pf growth 96h inconclusive, Shiga toxin inh 91, CHX counter 50 (no result: NS1 inh)
Cc1ccc(S(=O)(=O)N/N=C/c2cc(Br)ccc2O)cc1	none
O=C(c1nn2c(C(F)(F)F)cc(-c3ccccc3)nc2c1Cl)N1CCOCC1	Pf growth 48h inconclusive
FC(F)(F)c1cccc(NC(=S)Nc2ccc(Cl)c(Cl)c2)c1	Pf growth 96h 8.3µM
CN(C)S(=O)(=O)c1ccc(NC=O)cc1	none
Cc1ccc(/C=N/Nc2cc(C)nc(NCc3ccccc3)n2)cc1	Pf growth 48h 0.586µM, Pf growth 96h 1.04µM, CHX counter 18.8
O=C(/C=C/c1ccccc1Cl)c1cccnc1	none (no result: Pf growth 48h)
Cc1ccc2[nH]c3c(c2c1)CCCC3NC(=O)CCl (configuration not stated)	Pf growth 48h 2.33µM, Pf growth 96h 13.1µM (no result: Shiga toxin inh)
OC[C@@H]1CCCN1Cc1nc(-c2cccs2)no1	Pf growth 96h inconclusive, Shiga toxin inh 51, CHX counter 19
O=S(=O)(NCc1ccccn1)c1cc(Cl)ccc1Cl	none
Cc1ccc(NC(=O)CCNS(=O)(=O)c2cccs2)cc1F	Shiga toxin inh 69.7, CHX counter 26.2
CC(C)=CCC/C(C)=C/CC/C(C)=C/CC/C(C)=C/CC1=C(C)C(=O)c2ccccc2C1=O	Pf growth 48h 12µM, Pf growth 96h 5.2µM
O=C(COc1ccc([N+](=O)[O-])cc1)NC(=O)NC1CCS(=O)(=O)C1 (configuration not stated)	none (no result: Shiga toxin inh, NS1 inh, CHX counter)
CC(C)c1ccc(CN2CCN(C(=O)CSc3nnnn3C3CC3)CC2)cc1	Pf growth 48h 7.38µM, Pf growth 96h 11.7µM (no result: Shiga toxin inh, NS1 inh, CHX counter)
O=C1CCCN1C(=O)CSc1ccc2ccccc2n1	none (no result: Shiga toxin inh, NS1 inh, CHX counter)
O=C1CCCN1Cc1ccccc1	none
COCCNC(=O)COc1ccc(Br)cc1Cl	CHX counter 33 (no result: Pf growth 48h)
CCN1C(=O)[C@H]2[C@@H](c3ccc(-c4ccccc4)c(OC)c3)N[C@@](CC(C)C)(C(=O)OC)[C@H]2C1=O	none (no result: Pf growth 48h, Pf growth 96h, Shiga toxin inh, NS1 inh, CHX counter)
CCCn1c(NC(=O)c2ccc(Br)cc2)nc2ccccc21	Pf growth 96h 2.94µM (no result: Pf growth 48h)
Nc1nc(-c2cccnc2)nn1C(=O)c1ccccc1Cl	none
COc1cc(Cl)ccc1OCc1cc(C(=O)N(C)CCc2cnn(C)c2)no1	Pf growth 96h inconclusive, Shiga toxin inh 115, CHX counter 64
Cn1c(NC(=O)C[n+]2cc(-c3ccc(Cl)cc3)n3c2CCC3)cc(=O)n(C)c1=O	Pf growth 48h 4.1µM, Pf growth 96h 0.33µM
Cc1ccc(C(=O)C[n+]2ccc(-c3nnc4n3CCC4)cc2)cc1	none
Fc1cccc(NC(=S)NCCc2ccccc2)c1	Shiga toxin inh 96.3, SARS PLpro yeast inconclusive, CHX counter 45.4
COc1ccc(CN2C(=O)c3cccnc3C2=O)cc1S(=O)(=O)NC1CCCCC1	Pf growth 96h 13µM
CC1C=CCC2C(=O)N(c3cc(Cl)ccc3O)C(=O)C12 (configuration not stated)	none
O=C(Nc1ccc2nsnc2c1)N1CCCCCC1	CHX counter 43 (no result: Pf growth 48h)
Cc1ccc(C)c(NC(=O)c2ccc3c(c2)N(Cc2ccc(F)cc2)C(=O)CS3=O)c1 (configuration not stated)	Pf growth 48h 3.3µM, NS1 inh inconclusive

Screens (PubChem)
